Calls of active or inactive are those of the source. How the source made its calls: active means hit-call score of the fitted dose curve at least 0.9, where 1 is the maximum; inactive means score below 0.9.
Assay: APR_HepG2_MitoticArrest_1hr: Apredica 1-hour HepG2 Assay for Mitotic Arrest (AID 2282672)
Conditions: high-content imaging, actives raise or lower the signal
Summary of the method: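 Ten-point concentration series (0.39 to 200 uM, duplicates, 0.5% v/v DMSO) applied to human HepG2 liver cells for 1 hr. High-content imaging of phospho-histone H3 and Hoechst-stained nuclei after fixation and permeabilization; DMSO-normalised bidirectional fit.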

Compound	outcome
CCSC(=O)N1CCCCCC1	inactive
COP(=O)(OC)O/C(C)=C/C(=O)N(C)C	inactive
C=CCOC(=O)C(C)(C)OC(=O)c1cc(-n2c(=O)cc(C(F)(F)F)n(C)c2=O)ccc1Cl	inactive
CN=C=S	inactive
Nc1c(Cl)c(F)nc(OCC(=O)O)c1Cl	inactive
Cc1cc(C)nc(Nc2ccccc2)n1	inactive
Clc1nc(Cl)nc(Nc2ccccc2Cl)n1	inactive
O=P(O)(O)CCCl	inactive
CNC(=O)N(C)c1nnc(C(C)(C)C)s1	inactive
COCC(C)N(C(=O)CCl)c1c(C)csc1C (configuration not stated)	inactive
CCOC(=O)C(C)OC(=O)c1cc(Oc2ccc(C(F)(F)F)cc2Cl)ccc1[N+](=O)[O-] (configuration not stated)	inactive
COC(=O)c1c(C(F)F)nc(C(F)(F)F)c(C2=NCCS2)c1CC(C)C	inactive
CC(C)Oc1cccc(NC(=O)c2ccccc2C(F)(F)F)c1	inactive
CN/C(=N\[N+](=O)[O-])NCc1cnc(Cl)s1	inactive
Cn1c(-c2ccccc2)cc(-c2ccccc2)[n+]1C	inactive
CC(C)C1(C)N=C(c2ncccc2C(=O)O)NC1=O (configuration not stated)	inactive
N#CN=C1SCCN1Cc1ccc(Cl)nc1	inactive
CCCCOCN(C(=O)CCl)c1c(CC)cccc1CC	inactive

Compound	outcome
CC(C)Nc1nc(Cl)nc(NC(C)C)n1	inactive
COC(=O)NC(=S)Nc1ccccc1NC(=S)NC(=O)OC	inactive
CCNP(=S)(OC)O/C(C)=C/C(=O)OC(C)C (configuration not stated)	inactive
CS(=O)(=O)c1ccc(C(=O)C2C(=O)CCCC2=O)c([N+](=O)[O-])c1	inactive
COC(=O)NS(=O)(=O)c1ccc(N)cc1	inactive
CNC(=O)Oc1cccc2ccccc12	inactive
CCCCC(C#N)(Cn1cncn1)c1ccc(Cl)cc1 (configuration not stated)	inactive
COC(=O)N(C(=O)N1CO[C@@]2(C(=O)OC)Cc3cc(Cl)ccc3C2=N1)c1ccc(OC(F)(F)F)cc1	inactive
CCNC(=O)NC(=O)C(C#N)=NOC	inactive
Nc1c(Cl)c(Cl)nc(C(=O)O)c1Cl	inactive
CCCCC(O)(Cn1cncn1)c1ccc(Cl)cc1Cl (configuration not stated)	inactive
Cc1c(COC(=O)[C@@H]2[C@H](/C=C(\Cl)C(F)(F)F)C2(C)C)cccc1-c1ccccc1	inactive
CO/N=C(/C1=NOCCO1)c1ccccc1Oc1ncnc(Oc2ccccc2Cl)c1F	inactive
O=C1C2CC=CCC2C(=O)N1SC(Cl)(Cl)Cl (configuration not stated)	inactive
CC(C)=CC1C(C(=O)OCc2coc(Cc3ccccc3)c2)C1(C)C (configuration not stated)	inactive
CCOc1cc(C(C)(C)C)ccc1C1COC(c2c(F)cccc2F)=N1 (configuration not stated)	inactive
CC(C)N1C(=O)c2ccccc2NS1(=O)=O	inactive
O=C(Nc1ccccc1-c1ccc(Cl)cc1)c1cccnc1Cl	inactive

Assay: APR_HepG2_P-H2AX_1hr: Apredica 1-hour HepG2 Assay for H2AX Phosphorylation (AID 2282673)
Conditions: high-content imaging, actives raise or lower the signal
Summary of the method: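 Phospho-H2A.x immunofluorescence (1:200, FITC secondary) plus Hoechst nuclear stain, quantified by high-content imaging in HepG2 after 1 hr compound exposure. Ten concentrations, 0.39 to 200 uM, in duplicate with 0.5% DMSO; fit both directions against DMSO.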

Compound	outcome	AC50
CCSC(=O)N1CCCCCC1	inactive	
COP(=O)(OC)O/C(C)=C/C(=O)N(C)C	inactive	
C=CCOC(=O)C(C)(C)OC(=O)c1cc(-n2c(=O)cc(C(F)(F)F)n(C)c2=O)ccc1Cl	inactive	
CN=C=S	inactive	
Nc1c(Cl)c(F)nc(OCC(=O)O)c1Cl	inactive	
Cc1cc(C)nc(Nc2ccccc2)n1	inactive	
Clc1nc(Cl)nc(Nc2ccccc2Cl)n1	inactive	
O=P(O)(O)CCCl	inactive	
CNC(=O)N(C)c1nnc(C(C)(C)C)s1	inactive	
COCC(C)N(C(=O)CCl)c1c(C)csc1C (configuration not stated)	inactive	
CCOC(=O)C(C)OC(=O)c1cc(Oc2ccc(C(F)(F)F)cc2Cl)ccc1[N+](=O)[O-] (configuration not stated)	inactive	
COC(=O)c1c(C(F)F)nc(C(F)(F)F)c(C2=NCCS2)c1CC(C)C	inactive	
CC(C)Oc1cccc(NC(=O)c2ccccc2C(F)(F)F)c1	inactive	
CN/C(=N\[N+](=O)[O-])NCc1cnc(Cl)s1	inactive	
Cn1c(-c2ccccc2)cc(-c2ccccc2)[n+]1C	inactive	
CC(C)C1(C)N=C(c2ncccc2C(=O)O)NC1=O (configuration not stated)	inactive	
N#CN=C1SCCN1Cc1ccc(Cl)nc1	inactive	
CCCCOCN(C(=O)CCl)c1c(CC)cccc1CC	inactive	

Compound	outcome	AC50
CC(C)Nc1nc(Cl)nc(NC(C)C)n1	inactive	
COC(=O)NC(=S)Nc1ccccc1NC(=S)NC(=O)OC	inactive	
CCNP(=S)(OC)O/C(C)=C/C(=O)OC(C)C (configuration not stated)	inactive	
CS(=O)(=O)c1ccc(C(=O)C2C(=O)CCCC2=O)c([N+](=O)[O-])c1	inactive	
COC(=O)NS(=O)(=O)c1ccc(N)cc1	inactive	
CNC(=O)Oc1cccc2ccccc12		57.9 µM (active)
CCCCC(C#N)(Cn1cncn1)c1ccc(Cl)cc1 (configuration not stated)	inactive	
COC(=O)N(C(=O)N1CO[C@@]2(C(=O)OC)Cc3cc(Cl)ccc3C2=N1)c1ccc(OC(F)(F)F)cc1	inactive	
CCNC(=O)NC(=O)C(C#N)=NOC	inactive	
Nc1c(Cl)c(Cl)nc(C(=O)O)c1Cl	inactive	
CCCCC(O)(Cn1cncn1)c1ccc(Cl)cc1Cl (configuration not stated)	inactive	
Cc1c(COC(=O)[C@@H]2[C@H](/C=C(\Cl)C(F)(F)F)C2(C)C)cccc1-c1ccccc1	inactive	
CO/N=C(/C1=NOCCO1)c1ccccc1Oc1ncnc(Oc2ccccc2Cl)c1F	inactive	
O=C1C2CC=CCC2C(=O)N1SC(Cl)(Cl)Cl (configuration not stated)		81.7 µM (active)
CC(C)=CC1C(C(=O)OCc2coc(Cc3ccccc3)c2)C1(C)C (configuration not stated)	inactive	
CCOc1cc(C(C)(C)C)ccc1C1COC(c2c(F)cccc2F)=N1 (configuration not stated)	inactive	
CC(C)N1C(=O)c2ccccc2NS1(=O)=O	inactive	
O=C(Nc1ccccc1-c1ccc(Cl)cc1)c1cccnc1Cl	inactive	
